# Measured values taken from PubChem BioAssay AID1159580 (chemical genetic matrix, 2015).
# In all, about 5,500 compounds went through this assay and about 2,000 (36%) were called active. About 18% were inconclusive and are not listed. The list shows a part of the results. A number with no mark means an inactive call. Cut-off read from the data, not from the text of the source: active = normalized growth mostly below about 0.91 (no sharp cut-off); inconclusive = no clear call, values can overlap the other calls; inactive = mostly above about 0.92.
# Assay: chemical genetic growth profiling, strain panel (AID 1159580);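 note: tested at 20 µM; growth read once vehicle control cultures reached saturation at 30 °C; 1 = growth at the plate median or of vehicle wells; lower values mean less growth of the strain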
# Conditions: growth OD
# [1] = S. cerevisiae deletion strains, locus YCL061C, strain MRC1, active compounds read low
# [2] = S. cerevisiae deletion strains, locus YHR030C, strain SLT2, active compounds read low
# [3] = S. cerevisiae deletion strains, locus YJL187C, strain SWE1, active compounds read low
smiles,measurement,setting,value
CC(=O)NS(=O)(=O)c1ccc(NC(=O)c2ccccc2C(=O)O)cc1,normalized growth,"S. cerevisiae deletion strains, locus YAL021C, strain ccr4, active compounds read low",1.01
same,normalized growth,"S. cerevisiae deletion strains, locus YAL026C, strain drs2, active compounds read low",1.02
same,normalized growth,"S. cerevisiae deletion strains, locus YAL030W, strain snc1, active compounds read low",1.02
same,normalized growth,"S. cerevisiae deletion strains, locus YBL061C, strain skt5, active compounds read low",1.01
same,normalized growth,"S. cerevisiae deletion strains, locus YBR009C, strain hhf1, active compounds read low",1.03
same,normalized growth,"S. cerevisiae deletion strains, locus YBR023C, strain chs3, active compounds read low",1.02
same,normalized growth,"S. cerevisiae deletion strains, locus YBR171W, strain sec66, active compounds read low",1.04
same,normalized growth,"S. cerevisiae deletion strains, locus YBR231C, strain swc5, active compounds read low",1.01
same,normalized growth,"S. cerevisiae deletion strains, locus YBR279W, strain paf1, active compounds read low",1.02
same,normalized growth,"S. cerevisiae deletion strains, locus YCL011C, strain gbp2, active compounds read low",1.01
same,normalized growth,"S. cerevisiae deletion strains, locus YCL016C, strain dcc1, active compounds read low",1.02
same,normalized growth,[1],1.02
same,normalized growth,"S. cerevisiae deletion strains, locus YCL069W, strain vba3, active compounds read low",1.02
same,normalized growth,"S. cerevisiae deletion strains, locus YCR088W, strain abp1, active compounds read low",1.01
same,normalized growth,"S. cerevisiae deletion strains, locus YDL005C, strain med2, active compounds read low",1.02
same,normalized growth,"S. cerevisiae deletion strains, locus YDL040C, strain nat1, active compounds read low",1.02
same,normalized growth,"S. cerevisiae deletion strains, locus YDR001C, strain nth1, active compounds read low",1.01
same,normalized growth,"S. cerevisiae deletion strains, locus YDR069C, strain doa4, active compounds read low",1.02
same,normalized growth,"S. cerevisiae deletion strains, locus YDR137W, strain rgp1, active compounds read low",1.04
same,normalized growth,"S. cerevisiae deletion strains, locus YDR159W, strain sac3, active compounds read low",1.04
same,normalized growth,"S. cerevisiae deletion strains, locus YDR195W, strain ref2",1.01
same,normalized growth,"S. cerevisiae deletion strains, locus YDR297W, strain sur2, active compounds read low",1.01
same,normalized growth,"S. cerevisiae deletion strains, locus YDR334W, strain swr1, active compounds read low",1.01
same,normalized growth,"S. cerevisiae deletion strains, locus YDR335W, strain msn5, active compounds read low",1.01
same,normalized growth,"S. cerevisiae deletion strains, locus YDR392W, strain spt3, active compounds read low",1.01
same,normalized growth,"S. cerevisiae deletion strains, locus YEL003W, strain gim4, active compounds read low",1.01
same,normalized growth,"S. cerevisiae deletion strains, locus YEL037C, strain rad23, active compounds read low",1.01
same,normalized growth,"S. cerevisiae deletion strains, locus YEL061C, strain CIN8 (second series), active compounds read low",1.02
same,normalized growth,"S. cerevisiae deletion strains, locus YER015W, strain faa2, active compounds read low",1.02
same,normalized growth,"S. cerevisiae deletion strains, locus YER016W, strain bim1, active compounds read low",1.02
same,normalized growth,"S. cerevisiae deletion strains, locus YER111C, strain swi4, active compounds read low",1.02
same,normalized growth,"S. cerevisiae deletion strains, locus YER155C, strain BEM2 (second series), active compounds read low",1.05
same,normalized growth,"S. cerevisiae deletion strains, locus YFR010W, strain ubp6, active compounds read low",1.02
same,normalized growth,"S. cerevisiae deletion strains, locus YGL167C, strain pmr1, active compounds read low",1.02
same,normalized growth,"S. cerevisiae deletion strains, locus YGL173C, strain kem1, active compounds read low",1.02
same,normalized growth,"S. cerevisiae deletion strains, locus YGL227W, strain vid30, active compounds read low",1.02
same,normalized growth,"S. cerevisiae deletion strains, locus YGL240W, strain doc1, active compounds read low",1.01
same,normalized growth,"S. cerevisiae deletion strains, locus YGL253W, strain hxk2, active compounds read low",1.02
same,normalized growth,"S. cerevisiae deletion strains, locus YHR013C, strain ard1, active compounds read low",1.02
same,normalized growth,"S. cerevisiae deletion strains, locus YHR027C, strain rpn1, active compounds read low",1.02
same,normalized growth,[2],0.958
same,normalized growth,"S. cerevisiae deletion strains, locus YHR079C, strain IRE1, active compounds read low",0.969
same,normalized growth,"S. cerevisiae deletion strains, locus YHR142W, strain chs7, active compounds read low",1.04
same,normalized growth,"S. cerevisiae deletion strains, locus YJL092W, strain hpr5, active compounds read low",1.01
same,normalized growth,"S. cerevisiae deletion strains, locus YJL095W, strain BCK1 (second series), active compounds read low",1.02
same,normalized growth,"S. cerevisiae deletion strains, locus YJL095W, strain BCK1, active compounds read low",0.972
same,normalized growth,"S. cerevisiae deletion strains, locus YJL115W, strain asf1, active compounds read low",1.02
same,normalized growth,"S. cerevisiae deletion strains, locus YJL129C, strain trk1, active compounds read low",1.03
same,normalized growth,"S. cerevisiae deletion strains, locus YJL154C, strain vps35, active compounds read low",1.02
same,normalized growth,"S. cerevisiae deletion strains, locus YJL164C, strain tpk1, active compounds read low",1.01
same,normalized growth,"S. cerevisiae deletion strains, locus YJL166W, strain qcr8, active compounds read low",1.02
same,normalized growth,[3],1.01
same,normalized growth,"S. cerevisiae deletion strains, locus YJR066W, strain TOR1, active compounds read low",0.949
same,normalized growth,"S. cerevisiae deletion strains, locus YKL160W, strain elf1, active compounds read low",1.02
same,normalized growth,"S. cerevisiae deletion strains, locus YKR026C, strain gcn3, active compounds read low",1
same,normalized growth,"S. cerevisiae deletion strains, locus YKR091W, strain srl3, active compounds read low",1.01
same,normalized growth,"S. cerevisiae deletion strains, locus YLL001W, strain dnm1, active compounds read low",1.01
same,normalized growth,"S. cerevisiae deletion strains, locus YLL026W, active compounds read low",1.02
same,normalized growth,"S. cerevisiae deletion strains, locus YLL041C, strain sdh2, active compounds read low",1.02
same,normalized growth,"S. cerevisiae deletion strains, locus YLR027C, strain aat2, active compounds read low",1.02
same,normalized growth,"S. cerevisiae deletion strains, locus YLR113W, strain HOG1, active compounds read low",0.976
same,normalized growth,"S. cerevisiae deletion strains, locus YLR221C, strain rsa3, active compounds read low",1.02
same,normalized growth,"S. cerevisiae deletion strains, locus YLR258W, strain gsy2, active compounds read low",1.01
same,normalized growth,"S. cerevisiae deletion strains, locus YLR262C, strain YPT6 (second series), active compounds read low",1.03
same,normalized growth,"S. cerevisiae deletion strains, locus YLR320W, strain mms22, active compounds read low",1.03
same,normalized growth,"S. cerevisiae deletion strains, locus YLR342W, strain FKS1, active compounds read low",1.01
same,normalized growth,"S. cerevisiae deletion strains, locus YLR357W, strain rsc2, active compounds read low",1.05
same,normalized growth,"S. cerevisiae deletion strains, locus YLR370C, strain arc18, active compounds read low",1.02
same,normalized growth,"S. cerevisiae deletion strains, locus YLR384C, strain iki3, active compounds read low",1.03
same,normalized growth,"S. cerevisiae deletion strains, locus YML120C, strain ndi1, active compounds read low",1.01
same,normalized growth,"S. cerevisiae deletion strains, locus YMR058W, strain fet3, active compounds read low",1.04
same,normalized growth,"S. cerevisiae deletion strains, locus YMR125W, strain sto1, active compounds read low",1.03
same,normalized growth,"S. cerevisiae deletion strains, locus YMR129W, active compounds read low",1.03
same,normalized growth,"S. cerevisiae deletion strains, locus YMR205C, strain PFK2, active compounds read low",1.02
same,normalized growth,"S. cerevisiae deletion strains, locus YMR231W, strain pep5, active compounds read low",1.02
same,normalized growth,"S. cerevisiae deletion strains, locus YNL071W, strain lat1, active compounds read low",1.02
same,normalized growth,"S. cerevisiae deletion strains, locus YNL183C, strain NPR1, active compounds read low",0.91
same,normalized growth,"S. cerevisiae deletion strains, locus YNL209W, strain ssb2, active compounds read low",1.02
same,normalized growth,"S. cerevisiae deletion strains, locus YNL248C, strain rpa49, active compounds read low",1.02
same,normalized growth,"S. cerevisiae deletion strains, locus YNL322C, strain KRE1 (second series), active compounds read low",1.01
same,normalized growth,"S. cerevisiae deletion strains, locus YNR049C, strain mso1, active compounds read low",1.01
same,normalized growth,"S. cerevisiae deletion strains, locus YOR001W, strain rrp6, active compounds read low",1.02
same,normalized growth,"S. cerevisiae deletion strains, locus YOR070C, strain gyp1, active compounds read low",1.01
same,normalized growth,"S. cerevisiae deletion strains, locus YOR080W, strain dia2, active compounds read low",1.01
same,normalized growth,"S. cerevisiae deletion strains, locus YOR083W, strain WHI5, active compounds read low",1.01
same,normalized growth,"S. cerevisiae deletion strains, locus YOR106W, strain vam3, active compounds read low",1.03
same,normalized growth,"S. cerevisiae deletion strains, locus YOR231W, strain MKK1, active compounds read low",0.953
same,normalized growth,"S. cerevisiae deletion strains, locus YOR265W, strain rbl2, active compounds read low",1.03
same,normalized growth,"S. cerevisiae deletion strains, locus YOR270C, strain vph1, active compounds read low",1.05
same,normalized growth,"S. cerevisiae deletion strains, locus YOR290C, strain snf2, active compounds read low",1.04
same,normalized growth,"S. cerevisiae deletion strains, locus YPL051W, strain arl3, active compounds read low",1.03
same,normalized growth,"S. cerevisiae deletion strains, locus YPL078C, strain atp4, active compounds read low",1.02
same,normalized growth,"S. cerevisiae deletion strains, locus YPL106C, strain sse1, active compounds read low",0.991
same,normalized growth,"S. cerevisiae deletion strains, locus YPL240C, strain hsp82, active compounds read low",1.01
same,normalized growth,"S. cerevisiae deletion strains, locus YPL256C, strain CLN2, active compounds read low",0.975
CNS(=O)(=O)c1cc(Br)ccc1S(=O)c1ccccc1C(=O)O (stereo not given),normalized growth,"S. cerevisiae deletion strains, locus YAL013W, strain DEP1, active compounds read low",1
same,normalized growth,"S. cerevisiae deletion strains, locus YBR229C, strain ROT2, active compounds read low",1
same,normalized growth,[1],1
same,normalized growth,"S. cerevisiae deletion strains, locus YDL101C, strain DUN1, active compounds read low",1.05
same,normalized growth,"S. cerevisiae deletion strains, locus YDR150W, strain NUM1, active compounds read low",1.01
same,normalized growth,"S. cerevisiae deletion strains, locus YEL061C, strain CIN8, active compounds read low",1.02
same,normalized growth,"S. cerevisiae deletion strains, locus YGR078C, strain PAC10, active compounds read low",1.01
same,normalized growth,[2],0.98
same,normalized growth,"S. cerevisiae deletion strains, locus YHR087W, strain rtc3, active compounds read low",1.03
same,normalized growth,[3],1
same,normalized growth,"S. cerevisiae deletion strains, locus YJR043C, strain POL32, active compounds read low",1
same,normalized growth,"S. cerevisiae deletion strains, locus YJR075W, strain HOC1, active compounds read low",0.997
same,normalized growth,"S. cerevisiae deletion strains, locus YKL190W, strain CNB1, active compounds read low",0.982
same,normalized growth,"S. cerevisiae deletion strains, locus YLR039C, strain RIC1, active compounds read low",1.01
same,normalized growth,"S. cerevisiae deletion strains, locus YLR058C, strain SHM2 (second series), active compounds read low",0.992
same,normalized growth,"S. cerevisiae deletion strains, locus YLR085C, strain ARP6, active compounds read low",0.983
same,normalized growth,"S. cerevisiae deletion strains, locus YLR262C, strain YPT6, active compounds read low",1.02
same,normalized growth,"S. cerevisiae deletion strains, locus YML094W, strain GIM5, active compounds read low",1.15 [resistant] (active)
same,normalized growth,"S. cerevisiae deletion strains, locus YMR219W, strain ESC1, active compounds read low",1.01
same,normalized growth,"S. cerevisiae deletion strains, locus YMR263W, strain SAP30, active compounds read low",0.984
same,normalized growth,"S. cerevisiae deletion strains, locus YMR307W, strain GAS1, active compounds read low",0.942
same,normalized growth,"S. cerevisiae deletion strains, locus YNL153C, strain GIM3, active compounds read low",1.03
same,normalized growth,"S. cerevisiae deletion strains, locus YNL298W, strain CLA4 (second series), active compounds read low",0.995
same,normalized growth,"S. cerevisiae deletion strains, locus YNL322C, strain KRE1, active compounds read low",1.01
same,normalized growth,"S. cerevisiae deletion strains, locus YNR030W, strain Alg12, active compounds read low",1.03
same,normalized growth,"S. cerevisiae deletion strains, locus YOL006C, strain TOP1, active compounds read low",0.975
same,normalized growth,"S. cerevisiae deletion strains, locus YPL055C, strain LGE1, active compounds read low",1.04
same,normalized growth,"S. cerevisiae deletion strains, locus YPL241C, strain CIN2, active compounds read low",1.04
same,normalized growth,"S. cerevisiae deletion strains, locus YPR135W, strain CTF4, active compounds read low",1.15
same,normalized growth,"S. cerevisiae strains, strain wild type, active compounds read low",0.968
